# The whole screen tested about 360,000 compounds, of which about 620 (0.17%) were called active. Many of the other results were omitted from the sample, so actives are more common in it than they were. Values without a mark were called inactive.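 The calls were made as follows: active = inhibition above a per-campaign cutoff, the mean of all compounds plus 3 SD (cut at about 60% in these data); inactive = the rest.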
# Target: Nuclear receptor coactivator 3 (Homo sapiens) (UniProt Q9Y6Q9)
# Test: NCOA3 GAL4-fusion reporter inhibition – cell-based, luminescence, primary screen (AID 588352);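 also: 0% = DMSO-treated cells and 100% = gossypol-treated cells at 36 µM; higher means less SRC3-driven luciferase light from the GAL4 reporter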
# Conditions: HEK293 GAL4-SRC3 luciferase reporter, at 3.6 µM, active compounds read high
# Nuclear receptor coactivator 3 (Homo sapiens), sequence (Q9Y6Q9 whole entry, looked up, the tested form may be a part): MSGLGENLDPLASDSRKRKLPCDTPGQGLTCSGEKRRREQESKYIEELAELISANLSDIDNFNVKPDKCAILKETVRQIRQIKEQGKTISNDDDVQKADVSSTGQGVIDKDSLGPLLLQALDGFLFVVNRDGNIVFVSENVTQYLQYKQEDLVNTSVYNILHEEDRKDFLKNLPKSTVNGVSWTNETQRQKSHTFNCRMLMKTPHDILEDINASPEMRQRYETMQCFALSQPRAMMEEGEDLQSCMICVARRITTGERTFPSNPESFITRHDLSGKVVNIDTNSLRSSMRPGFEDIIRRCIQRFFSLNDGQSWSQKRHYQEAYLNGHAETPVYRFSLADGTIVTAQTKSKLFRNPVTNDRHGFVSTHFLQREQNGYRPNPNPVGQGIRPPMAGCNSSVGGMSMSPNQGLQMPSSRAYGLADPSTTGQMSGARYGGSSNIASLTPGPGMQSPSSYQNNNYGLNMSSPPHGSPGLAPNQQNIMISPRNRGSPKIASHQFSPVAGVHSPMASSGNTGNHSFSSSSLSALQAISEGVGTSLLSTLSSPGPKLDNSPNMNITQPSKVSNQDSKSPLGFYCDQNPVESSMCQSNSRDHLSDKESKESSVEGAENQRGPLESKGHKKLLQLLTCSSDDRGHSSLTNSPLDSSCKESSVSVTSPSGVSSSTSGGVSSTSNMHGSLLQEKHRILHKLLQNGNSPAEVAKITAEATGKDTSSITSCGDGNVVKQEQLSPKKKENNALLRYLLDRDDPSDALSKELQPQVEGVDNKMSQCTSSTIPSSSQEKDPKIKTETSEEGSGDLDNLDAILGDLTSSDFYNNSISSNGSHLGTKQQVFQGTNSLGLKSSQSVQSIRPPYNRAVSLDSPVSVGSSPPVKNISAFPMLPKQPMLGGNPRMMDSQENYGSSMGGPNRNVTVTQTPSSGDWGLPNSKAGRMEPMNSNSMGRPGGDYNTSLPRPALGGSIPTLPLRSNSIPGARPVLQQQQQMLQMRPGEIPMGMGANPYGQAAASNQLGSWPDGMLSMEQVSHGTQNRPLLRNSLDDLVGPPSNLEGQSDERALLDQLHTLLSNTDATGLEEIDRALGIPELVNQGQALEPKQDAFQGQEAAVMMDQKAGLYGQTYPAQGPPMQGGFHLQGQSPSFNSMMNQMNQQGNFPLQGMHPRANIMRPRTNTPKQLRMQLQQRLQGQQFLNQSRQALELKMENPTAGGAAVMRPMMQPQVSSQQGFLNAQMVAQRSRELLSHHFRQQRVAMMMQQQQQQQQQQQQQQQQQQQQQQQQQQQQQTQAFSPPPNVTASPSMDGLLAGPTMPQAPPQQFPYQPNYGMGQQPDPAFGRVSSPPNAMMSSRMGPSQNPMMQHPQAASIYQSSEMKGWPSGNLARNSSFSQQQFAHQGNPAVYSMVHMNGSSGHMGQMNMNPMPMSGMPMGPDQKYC
row,Compound,inhibition
1,COc1cccc(OCc2cc(/C=N/NC(=O)c3nc(Cl)c(Cl)c(N)c3Cl)ccc2OC)c1,-12.8%
2,COc1ccc(C(=O)Nc2ccc(C3(C#N)CCCC3)cc2)cc1OC,-41%
3,COc1ccc(Cl)cc1NC(=O)C(C)N1CCc2ccccc21 (stereo unspecified),-3.25%
4,CC(C)c1cc(C(N)=O)c(NC(=O)c2cccc(COc3ccc(Br)cc3)c2)s1,-149%
5,COc1ccc(N(C(=O)c2snc(C(N)=O)c2N)C(C(=O)NC2CCCC2)c2ccco2)cc1OC (stereo unspecified),-3.31%
6,O=S1(=O)CCC(NC(=S)SCc2ccccc2Br)C1 (stereo unspecified),8%
7,O=C(Cn1nc([N+](=O)[O-])nc1Br)NC1CCCCC1,5.25%
8,Cc1ccc(C)c(S(=O)(=O)N2CC(=O)Nc3ccccc32)c1,22.6%
9,COc1ccc(CNC(=O)CN2C(=O)c3ccccc3S2(=O)=O)cc1,0.21%
10,COc1cc(NC(=O)C2=C(C)OCCS2)c(Cl)cc1C(=O)NCCCN1CCCC(C)C1 (stereo unspecified),-22.7%
11,O=C(O)C1CCN(C(=O)c2cc(F)cc3c2OCOC3)CC1,1.17%
12,O=C(NCCCCCCCCCNC(=O)C(F)(F)F)C(F)(F)F,-9.12%
13,Cc1nn(CC(=O)NC2CCCCC2)c(=O)c2cccn12,-10.9%
14,COC(=O)Cc1[nH]n(-c2nc3ccccc3s2)c(=O)c1C(C)=Nc1ccc(OC)cc1,86.7% (active)
15,Cc1ccc(S(=O)(=O)NCC(=O)N(CC(=O)NC2CCCCC2)Cc2ccco2)cc1,12.3%
16,COC(=O)c1ccc(NC(=O)CSc2nc(N)c(NC(=O)c3ccc(Br)o3)c(=O)[nH]2)cc1,11.5%
17,C/C=C(/C)C(=O)O[C@@H]1c2cc3c(c4c2[C@@]2(CO4)C(=O)C(OC)=C(OC)C=C2C[C@@H](C)[C@H]1C)OCO3,-4.38%
18,CC(C)(C)c1nc2ccccc2c(=O)n1N1C(=O)c2ccccc2C1=O,2.66%
19,Cc1[nH]c(=O)c(C(=O)/C=C/c2ccccc2)c2c1CCCC2,64.9% (active)

row,Compound,inhibition
1,CCn1ncc(CNC(=O)C2(C)CC2(Br)Br)c1C (stereo unspecified),-0.54%
2,CC(=O)c1ccc(OC(=O)N2CCOCC2)cc1,-9.63%
3,Cc1nc(CNS(=O)(=O)c2ccc(Oc3ccccc3)cc2)cs1,13.4%
4,CC1(C)NC(=O)N(CC(=O)Nc2cc(C(F)(F)F)cc(C(F)(F)F)c2)C1=O,22.2%
5,O=C(NCc1ccco1)C1CCCN1S(=O)(=O)c1ccccc1C(F)(F)F (stereo unspecified),8.79%
6,O=C(C1=C(O)C(=O)N(CCOCCO)C1c1ccccn1)c1cccs1 (stereo unspecified),3.48%
7,CC(C)(C)OC(=O)NCCCCCNC(=O)c1nc[nH]c1C(=O)NCc1ccccc1,-1.92%
8,COc1ccc(C(=O)N/N=C2\CCS(=O)(=O)c3ccc(F)cc32)cc1OC,5.88%
9,O=C(CSc1nnc(-c2ccc([N+](=O)[O-])cc2)o1)Nc1ccccn1,-82%
10,Cc1nc2nc(COc3ccccc3)[nH]n2c(=O)c1Cc1ccccc1,-32.6%
11,Clc1ccc(-c2nnc(-c3ccccc3)nc2N2CCSCC2)cc1,5.59%
12,COC(=O)/C=C(\Oc1ccccc1)C1(O)CCCCC1,9.01%
13,CC(C)C(c1nnnn1C1CCCCC1)N1CCN(C(=O)c2ccco2)CC1 (stereo unspecified),-1.28%
14,O=C(O)CCc1cccnc1,-1.19%
15,CCCCn1c(N)c(N(CCC(C)C)C(=O)CC2OC(=O)c3ccccc32)c(=O)[nH]c1=O (stereo unspecified),12.2%
16,Cc1c(CN2CCC(n3nccc3NC(=O)CCc3ccccc3)CC2)cnn1C,23.5%
17,Cc1occc1-c1nnc(SCC(=O)NC2CCCCC2)o1,15.9%
18,Cc1cc(C)n(C(=O)c2ccc(C)c(S(=O)(=O)N3CCOCC3)c2)n1,12.7%
19,Brc1c(CSc2nncc3ccccc23)nc2ccccn12,-11.5%

row,Compound,inhibition
1,Cc1cc(NC(=O)CN2C(=O)NC(CC(C)C)C2=O)no1 (stereo unspecified),-3.85%
2,CC(=O)c1c(C)c[nH]c1C,11%
3,O=S(=O)(c1cccc(-c2cn3ccccc3n2)c1)N1CCCC1,11.7%
4,O=C(Nc1cc(-c2ccccc2)nn1-c1ccccc1F)c1ccc([N+](=O)[O-])cc1,-5.69%
5,CC1CCCC(C)N1C(=O)COC(=O)COc1ccccc1C#N (stereo unspecified),13.1%
6,CC(Sc1nnc(Cc2ccc([N+](=O)[O-])cc2)o1)C(N)=O (stereo unspecified),-2.53%
7,Cc1cc(S(=O)(=O)NC2CCCC2)ccc1-n1cnnn1,2.04%
8,O=C(O)CCC(=O)Nc1ccc(OCC2CCCO2)cc1 (stereo unspecified),4.7%
9,CSc1cc(C)n(-c2ccccc2C)c(=S)c1C(C)=O,-24.7%
10,C=CC[C@@H](CC(=O)NCCO)C(=O)N[C@H](C)COC(=O)[C@@H](CC=C)CC(=O)OC(C)(C)C,0.5%
11,C[C@H](C(=O)CC(=O)OC(C)(C)C)[C@H](O)c1ccc(C(F)(F)F)cc1,4.25%
12,O=C(CN1CCN(c2ncccn2)CC1)Nc1ccccc1C(F)(F)F,17.7%
13,CCCCNC(=O)C1CCCNC1=O (stereo unspecified),12.3%
14,O=C(Nc1cc(Br)ccc1F)c1nc[nH]c1C(=O)NCc1ccccc1,16.5%
15,O=S(=O)(/C=C/c1ccccc1)N1CCNCC1,18.6%
16,O=C(CN1C(=O)c2ccccc2S1(=O)=O)N1CCc2ccccc21,78.1% (active)
17,COc1ccc(-n2c(C)csc2=S)cc1,-12.6%
18,Cc1ccc(NC(=O)NC(=O)CSc2nnc(-c3ccc(OC(F)F)cc3)n2N)c(C)c1,-17.3%
